The source made the active and inactive calls. Calls come from the whole dose curve; as a rule, active = well fitted curve in the direction sought with a large enough effect in the repeat runs; inconclusive = weak or mixed curves; inactive = flat fitted curve, though single readings scatter.
% is set by controls: 0 for no effect and ±100 for the full control effect.

One test in a line: qHTS assay to test for compound auto fluorescence at 590 nm (red) in HepG2 cells (AID 720674). The settings on record: HepG2 autofluorescence, red 540/590 nm, 1 h; series mostly up to 91.3 µM; fluorescence, relative to Rose Bengal: at the top concentration. An outline of the steps: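 Rose Bengal sodium served as the red fluorophore standard. HepG2 monolayers (overnight attachment, MEM with 10% FBS) were exposed to test compounds for 1 hr at 37 C and read at Ex 540/Em 590 nm.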
As to `C=CCc1ccc2c(c1)OCO2`, the compound was classed as inactive.

`CCC(=O)O[C@H]1CC[C@H]2[C@@H]3CCC4=CC(=O)CC[C@]4(C)[C@H]3CC[C@]12C`: the call was inactive.

Take `CCOC(=S)S`: the compound was called inactive.

Turning to `c1ccc(N=Nc2ccccc2)cc1`, the compound was classed as inactive.

In the case of `COc1ccc(C=O)cc1`, the compound was called inactive.

Regarding `ClC1C(Cl)C(Cl)C(Cl)C(Cl)C1Cl` (centres undefined), the compound was called inactive.

As for `c1ccc(NNc2ccccc2)cc1`, the call was inactive.

`C[C@]12CCC(=O)C(O)=C1CC[C@@H]1[C@@H]2CC[C@]2(C)C(=O)CC[C@@H]12`: the outcome was inactive.

As for `CCCCN(CCCC)N=O`, the compound was classed as inactive.

For the compound `CCOP(=S)(OCC)O/N=C(\C#N)c1ccccc1`, the result was inactive.

As for `N#CCCCl`, the call was inactive.

For the compound `O=[N+]([O-])c1cccc2ccccc12`, the call was inactive.

For `COP(=O)(OC)OC`, the compound was called inactive.

Take `Nc1ccc(-c2ccccc2)cc1`: the result was inactive.

In the case of `CN(C)C(=O)Nc1ccc(Cl)cc1`, the compound was classed as inactive.

As to `Nc1ccc(Cl)cc1N`, the compound was classed as inactive.

For the compound `COP(=S)(OC)Oc1cc(Cl)c(Cl)cc1Cl`, the compound was classed as inactive.

With `NNC(N)=S`, the compound was called inactive.

On to `Oc1c(Cl)c(Cl)c(Cl)c(Cl)c1Cl`, for which the result was inactive.

As to `CCCCCCOC(=O)c1ccccc1C(=O)OCCCCCC`, the compound was classed as inactive.

As for `Cc1cc(Cl)ccc1OCCCC(=O)O`, the outcome was inactive.

Consider `CC(C)N(C(=O)SCC(Cl)=C(Cl)Cl)C(C)C`, for which the outcome was inactive.

In the case of `O=c1oc2ccccc2c(O)c1C(CC(O)c1ccc(-c2ccc(Br)cc2)cc1)c1ccccc1` (centres undefined), the result was inactive.

A short description of a further test: qHTS assay to test for compound auto fluorescence at 535 nm (green) in HepG2 cells (AID 720675). The settings on record: green autofluorescence 485/535 nm, 1 h; series mostly up to 91.3 µM; fluorescence, % of fluorescein control: at the top concentration.
On to `C=CCc1ccc2c(c1)OCO2`, for which the compound was called inactive.

With `CCCCOCCOP(=O)(OCCOCCCC)OCCOCCCC`, the result was inactive.

Consider `N[C@@H](Cc1ccc(N(CCCl)CCCl)cc1)C(=O)O`, for which the compound was called inactive.

As for `CCOC(=S)S`, the call was inactive.

On to `Nn1cnnc1`, for which the compound was called inactive.

On to `COc1ccc(C=O)cc1`, for which the call was inactive.

Turning to `C[C@]12CCC(=O)C(O)=C1CC[C@@H]1[C@@H]2CC[C@]2(C)C(=O)CC[C@@H]12`, the outcome was inactive.

As for `CCN(CC)N=O`, the compound was called inactive.

For the compound `CCCCN(CCCC)N=O`, the call was inactive.

As to `C=CCN(CC=C)C(=O)C(Cl)Cl`, the compound was classed as inactive.

Take `Nc1ccc(Cl)c(Cl)c1`: the call was inactive.

On to `N#CCCCl`, for which the call was inactive.

On to `CCN(CC)C(=O)SCc1ccc(Cl)cc1`, for which the outcome was inactive.

Regarding `Nc1ccc(-c2ccccc2)cc1`, the result was inactive.

Turning to `Oc1cc(Cl)ccc1Oc1ccc(Cl)cc1Cl`, the result was inactive.

Regarding `Nc1ccc(Cl)cc1N`, the “fluorescence, % of fluorescein control” value is 3.37% [at 95.7 µM] (inactive).

For `COP(=S)(OC)Oc1cc(Cl)c(Cl)cc1Cl`, the outcome was inactive.

`CC(C)C(=O)OCC(C)(C)C(OC(=O)C(C)C)C(C)C` (centres undefined): the compound was classed as inactive.

For `Oc1c(Cl)c(Cl)c(Cl)c(Cl)c1Cl`, the call was inactive.

`Cc1cc(Cl)ccc1OCCCC(=O)O`: the compound was classed as inactive.

`CC(C)N(C(=O)SCC(Cl)=C(Cl)Cl)C(C)C`: the outcome was inactive.

These data come from PubChem BioAssay (Tox21).
